Test results published in PubChem BioAssay (EPA / NIEHS).
Inconclusive results are not listed. Calls of active or inactive are those of the source. How the source made its calls, unless noted: active means hit-call score of the fitted dose curve at least 0.9, where 1 is the maximum; inactive means score below 0.9.

What was measured:
[1] = read-out: Vascular cell adhesion molecule 1 (VCAM1), VCAM1 (gene 7412); assay: BSK_LPS_VCAM1: BioMAP Diversity Plus: LPS Assay for Vascular cell adhesion molecule 1 (VCAM1) Biomarker Activity (AID 2283086); details: primary human HUVEC with PBMC; actives raise or lower the signal
How it was run: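 Human umbilical vein endothelial cells co-cultured with PBMC and stimulated with LPS; VCAM-1 measured by ELISA 24 h after dosing. Bidirectional curve fitting against DMSO baseline; cytotoxicity tracked in parallel by SRB total-protein staining.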

CD38, CD38 (gene 952) = assay: BSK_SAg_CD38: BioMAP Diversity Plus: SAg Assay for CD38 Biomarker Activity (AID 2283087); details: primary human HUVEC with PBMC; actives raise or lower the signal
How it was run: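 Human HUVEC plus PBMC co-culture stimulated with superantigen; CD38 measured by ELISA 24 h after chemical dosing. Fluorescence read-out, bidirectional fit against DMSO; cytotoxicity tracked in parallel by SRB and Alamar Blue.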

CD40, CD40 (gene 958) = assay: BSK_SAg_CD40: BioMAP Diversity Plus: SAg Assay for CD40 Biomarker Activity (AID 2283088); details: primary human HUVEC with PBMC; actives raise or lower the signal
How it was run: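 CD40 is measured by fluorescence ELISA in an endothelial/PBMC primary human co-culture at 24 h post-dose. Fitting is bidirectional, DMSO baseline. Parallel SRB staining (560 nm) flags cytotoxicity.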

CD69, CD69 (gene 969) = assay: BSK_SAg_CD69: BioMAP Diversity Plus: SAg Assay for CD69 Biomarker Activity (AID 2283089); details: primary human HUVEC with PBMC; actives raise or lower the signal;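 on AC50: cell surface CD69 protein quantified by ELISA with fluorescence detection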
How it was run: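 Primary human vascular co-culture (umbilical vein endothelium with peripheral blood mononuclear cells) exposed to test chemical for 24 h. CD69 levels quantified by fluorescence ELISA; DMSO served as negative control for bidirectional fitting.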

[2] = read-out: Monocyte Chemoattractant Protein-1 (MCP1), CCL2 (gene 6347); assay: BSK_SAg_MCP1: BioMAP Diversity Plus: SAg Assay for Monocyte Chemoattractant Protein-1 (MCP1) Biomarker Activity (AID 2283090); details: primary human HUVEC with PBMC; actives raise or lower the signal
How it was run: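 MCP-1 levels in the endothelial–PBMC SAg co-culture were quantified by ELISA at 24 h post-dosing; both increases and decreases versus DMSO scored. Cytotoxicity monitored by SRB total protein in parallel cultures.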

[3] = read-out: E-selectin (Homo sapiens) (UniProt P16581); assay: BSK_SAg_Eselectin: BioMAP Diversity Plus: SAg Assay for Eselectin Biomarker Activity (AID 2283091); details: primary human HUVEC with PBMC; actives raise or lower the signal
How it was run: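 Cell-surface E-selectin is read by ELISA at 24 h in the SAg co-culture of HUVEC and PBMC. Curves are fitted in both directions relative to DMSO. Parallel SRB total-protein staining tracks overt toxicity.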

[4] = read-out: Monokine induced gamma interferon (MIG), CXCL9 (gene 4283); assay: BSK_SAg_MIG: BioMAP Diversity Plus: SAg Assay for Monokine induced gamma interferon (MIG) Biomarker Activity (AID 2283092); details: primary human HUVEC with PBMC; actives raise or lower the signal
How it was run: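 Endothelial cells and PBMC were co-cultured, exposed to test chemicals, and sampled 24 h later. MIG was measured by ELISA, and responses were fitted in both directions relative to DMSO.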

[5] = BSK_SAg_PBMCCytotoxicity: PBMC Cytotoxicity Assessment in the BioMAP Diversity Plus: SAg Assay (AID 2283093); details: primary human HUVEC with PBMC;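 further: PBMC viability measured as Alamar Blue reduction fluorescence at 546/580 nm; fitted both ways against DMSO so a hit may be loss or gain of signal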;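 on AC50: PBMC superantigen activated with SEB plus TSST-1 one hour after compound addition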
How it was run: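 Compound added to 75,000 PBMC/well for 1 h; SEB and TSST-1 then added at 20 ng/mL final each; 90 h incubation; Alamar Blue 6 h; read 546/580 nm ex/em. Activity fitted bidirectionally relative to DMSO baseline.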

[6] = read-out: Interleukin-8 (IL8), CXCL8 (gene 3576); assay: BSK_SAg_IL8: BioMAP Diversity Plus: SAg Assay for Interleukin-8 (IL8) Biomarker Activity (AID 2283094); details: primary human HUVEC with PBMC; actives raise or lower the signal
How it was run: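 Human umbilical vein endothelial cells co-cultured with PBMC, stimulated with superantigen; IL-8 measured by ELISA 24 h after chemical dosing. Bidirectional fitting versus DMSO; SRB staining in parallel cultures tracks cytotoxicity.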

[7] = BSK_SAg_Proliferation: Cell Proliferation Assessment in the BioMAP Diversity Plus: SAg Assay (AID 2283095); details: primary human HUVEC with PBMC
How it was run: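 Human umbilical vein endothelial cells co-cultured with PBMC; sulforhodamine B total-protein staining (0.1% SRB after 10% TCA fixation, absorbance 560 nm) at 96 h in sub-confluent culture. Fitted bidirectionally against DMSO.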

[8] = BSK_SAg_SRB: Viability Assessment in the BioMAP Diversity Plus: SAg Assay (AID 2283096); details: primary human HUVEC with PBMC;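 further: cells read one day after compound addition; hits may be either gain or loss of signal compared with DMSO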
How it was run: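 Total protein by sulforhodamine B staining, 24 h after dosing, in HUVEC–PBMC co-culture; DMSO-referenced bidirectional fitting.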

[9] = read-out: Tumor necrosis factor (Homo sapiens) (UniProt P01375); assay: BSK_LPS_TNFa: BioMAP Diversity Plus: LPS Assay for Tumour Necrosis Factor alpha (TNFa) Biomarker Activity (AID 2283085); details: primary human HUVEC with PBMC; actives raise or lower the signal
How it was run: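 Human umbilical vein endothelial cells co-cultured with PBMC and stimulated with LPS. TNFa was measured by ELISA 24 h after chemical dosing, fitted bidirectionally relative to DMSO.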

[10] = biological target: human CYP2D6, CYP2D6 (gene 1565) (UniProt P10635); assay: NVS_ADME_hCYP2D6: NovaScreen (NVS) CYP450-related Enzyme Activity (ADME) Assay for human CYP2D6 (AID 2283107; active means hit-call score of the fitted dose curve at least 0.9, where 1 is the maximum)
How it was run: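 Fluorescence readout of recombinant CYP2D6 (insect-cell derived) activity after 1 h incubation with test chemical. Acetonitrile served as baseline, loss-of-signal direction. Single-concentration duplicate screening at 10 uM preceded concentration-response retesting.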

[11] = biological target: human CYP2C9, CYP2C9 (gene 1559) (UniProt P11712); assay: NVS_ADME_hCYP2C9: NovaScreen (NVS) CYP450-related Enzyme Activity (ADME) Assay for human CYP2C9 (AID 2283108; active means hit-call score of the fitted dose curve at least 0.9, where 1 is the maximum)
How it was run: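 Fluorescence readout of CYP2C9 activity (SF9-expressed human enzyme) at 0.75 h. The primary screen used 10 uM in duplicate, with concentration-response follow-up for actives; acetonitrile was the negative control.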

[12] = biological target: Cytochrome P450 2C19 (Homo sapiens) (UniProt P33261); assay: NVS_ADME_hCYP2C19: NovaScreen (NVS) CYP450-related Enzyme Activity (ADME) Assay for human CYP2C19 (AID 2283113; active means hit-call score of the fitted dose curve at least 0.9, where 1 is the maximum;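 further: potency for inhibition seen as loss of fluorescent signal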)
How it was run: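 Compounds first screened in duplicate at 10 uM, then confirmed in concentration series. Insect-cell-expressed human CYP2C19 turned over a fluorogenic substrate, and fluorescence was read after 1 h. Inhibition taken as signal loss relative to acetonitrile.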

[13] = biological target: human CYP2A6, CYP2A6 (gene 1548) (UniProt P11509); assay: NVS_ADME_hCYP2A6: NovaScreen (NVS) CYP450-related Enzyme Activity (ADME) Assay for human CYP2A6 (AID 2283099; active means hit-call score of the fitted dose curve at least 0.9, where 1 is the maximum)
How it was run: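 Compounds screened at 10 uM (duplicate) and, if active, titrated to a 20 uM top concentration against insect-cell-expressed CYP2A6. Loss of fluorescent product signal after 0.5 h, relative to acetonitrile baseline, indicates inhibition.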

Measured: AC50

Chain of E-selectin (Homo sapiens) (P16581 whole entry, looked up): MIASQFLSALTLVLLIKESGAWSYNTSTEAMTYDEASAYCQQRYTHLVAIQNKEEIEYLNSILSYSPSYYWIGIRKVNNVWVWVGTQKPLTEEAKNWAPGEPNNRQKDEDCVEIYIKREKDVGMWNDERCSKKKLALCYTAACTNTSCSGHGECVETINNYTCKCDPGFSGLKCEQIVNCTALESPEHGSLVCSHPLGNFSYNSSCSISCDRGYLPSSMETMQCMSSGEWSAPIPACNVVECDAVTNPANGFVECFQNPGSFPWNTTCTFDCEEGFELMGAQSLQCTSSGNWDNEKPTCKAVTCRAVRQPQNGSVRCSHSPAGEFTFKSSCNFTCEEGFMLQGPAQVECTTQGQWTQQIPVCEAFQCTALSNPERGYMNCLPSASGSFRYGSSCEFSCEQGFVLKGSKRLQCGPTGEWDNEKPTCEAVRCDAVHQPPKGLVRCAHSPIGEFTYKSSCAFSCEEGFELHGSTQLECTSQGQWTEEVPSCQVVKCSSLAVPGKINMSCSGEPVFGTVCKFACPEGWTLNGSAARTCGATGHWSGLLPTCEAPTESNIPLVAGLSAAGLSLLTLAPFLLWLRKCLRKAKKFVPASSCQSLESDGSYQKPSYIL
Chain of Tumor necrosis factor (Homo sapiens) (P01375 whole entry, looked up): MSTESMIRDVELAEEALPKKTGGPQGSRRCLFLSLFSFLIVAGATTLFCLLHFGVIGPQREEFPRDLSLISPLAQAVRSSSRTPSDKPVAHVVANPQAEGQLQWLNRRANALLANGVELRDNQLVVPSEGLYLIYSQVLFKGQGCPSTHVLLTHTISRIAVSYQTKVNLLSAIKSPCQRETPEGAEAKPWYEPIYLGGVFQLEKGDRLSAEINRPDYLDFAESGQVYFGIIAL
Chain of human CYP2C9, CYP2C9 (gene 1559) (P11712 whole entry, looked up): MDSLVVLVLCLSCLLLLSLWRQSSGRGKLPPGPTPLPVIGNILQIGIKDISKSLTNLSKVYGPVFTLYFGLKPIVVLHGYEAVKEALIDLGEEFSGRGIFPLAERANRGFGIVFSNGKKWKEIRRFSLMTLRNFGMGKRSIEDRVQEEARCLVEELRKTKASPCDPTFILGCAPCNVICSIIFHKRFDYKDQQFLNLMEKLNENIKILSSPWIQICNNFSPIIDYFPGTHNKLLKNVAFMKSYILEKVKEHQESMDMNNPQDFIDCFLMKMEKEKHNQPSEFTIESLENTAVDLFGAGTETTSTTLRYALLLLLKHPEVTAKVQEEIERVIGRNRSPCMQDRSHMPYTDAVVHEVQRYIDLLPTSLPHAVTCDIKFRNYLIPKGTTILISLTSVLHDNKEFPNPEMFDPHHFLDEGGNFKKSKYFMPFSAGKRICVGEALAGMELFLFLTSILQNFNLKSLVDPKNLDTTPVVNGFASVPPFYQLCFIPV
Chain of human CYP2D6, CYP2D6 (gene 1565) (P10635 whole entry, looked up): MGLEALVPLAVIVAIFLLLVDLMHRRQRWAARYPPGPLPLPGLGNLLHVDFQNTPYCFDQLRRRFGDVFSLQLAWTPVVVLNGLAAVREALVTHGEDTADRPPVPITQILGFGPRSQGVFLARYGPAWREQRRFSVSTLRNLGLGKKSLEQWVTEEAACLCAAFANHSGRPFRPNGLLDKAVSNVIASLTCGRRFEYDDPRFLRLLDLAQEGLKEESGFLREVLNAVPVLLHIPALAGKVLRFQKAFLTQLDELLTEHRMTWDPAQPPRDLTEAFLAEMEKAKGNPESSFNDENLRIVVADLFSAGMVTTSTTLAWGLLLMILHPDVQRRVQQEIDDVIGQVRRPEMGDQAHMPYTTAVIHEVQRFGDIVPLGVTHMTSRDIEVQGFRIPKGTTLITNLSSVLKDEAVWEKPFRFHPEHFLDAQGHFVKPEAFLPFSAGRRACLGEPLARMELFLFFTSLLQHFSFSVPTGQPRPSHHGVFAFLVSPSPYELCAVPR
Chain of human CYP2A6, CYP2A6 (gene 1548) (P11509 whole entry, looked up): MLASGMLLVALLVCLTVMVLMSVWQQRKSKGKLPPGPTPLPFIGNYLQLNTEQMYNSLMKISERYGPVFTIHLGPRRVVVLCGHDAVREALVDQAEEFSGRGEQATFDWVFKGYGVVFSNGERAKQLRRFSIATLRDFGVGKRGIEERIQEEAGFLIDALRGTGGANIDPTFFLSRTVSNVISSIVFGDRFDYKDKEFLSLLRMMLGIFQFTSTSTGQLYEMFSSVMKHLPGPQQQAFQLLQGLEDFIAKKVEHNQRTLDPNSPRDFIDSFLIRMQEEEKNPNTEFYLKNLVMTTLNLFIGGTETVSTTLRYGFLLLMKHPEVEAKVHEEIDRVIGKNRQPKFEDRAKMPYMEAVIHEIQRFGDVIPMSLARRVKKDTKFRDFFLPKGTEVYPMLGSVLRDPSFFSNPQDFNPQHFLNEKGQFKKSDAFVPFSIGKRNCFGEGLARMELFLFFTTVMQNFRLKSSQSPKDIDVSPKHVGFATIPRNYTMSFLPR

CC(=O)OC[C@H]1O[C@@](COC(C)=O)(O[C@H]2O[C@H](COC(C)=O)[C@@H](OC(C)=O)[C@H](OC(C)=O)[C@H]2OC(C)=O)[C@@H](OC(C)=O)[C@@H]1OC(C)=O
not listed: [9] | [10] | [11] | [12] | [13]
inactive: all other assays above

CC1(C)C(=O)N(Br)C(=O)N1Br
not listed: CD40, CD40 (gene 958) | [10] | [11] | [12] | [13]
inactive: all other assays above

CCOC(=O)CC(CC(=O)OCC)(OC(C)=O)C(=O)OCC
not listed: CD40, CD40 (gene 958) | [10] | [11] | [12] | [13]
inactive: all other assays above

Fc1ccccc1[C@@H](F)COC1CCC(Nc2ncnc3[nH]ncc23)CC1 (stereo not given in full)
active: CD38, CD38 (gene 952) 20 µM | CD69, CD69 (gene 969) 24.2 µM | [2] 31.6 µM | [5] 13.7 µM | [6] 20 µM | [7] 26.8 µM | [8] 25.4 µM
inactive: [9] | [1] | [3] | [4]

Cc1ccc(N)cc1O
active: [3] 6.15 µM | [5] 9.99 µM | [7] 8.98 µM | [10] 3.9 µM | [11] 5.95 µM | [12] 7.57 µM
not listed: CD40, CD40 (gene 958) | [13]
inactive: all other assays above

CC(C)CCCCCCCOC(=O)CCCCC(=O)OCCCCCCCC(C)C
not listed: CD40, CD40 (gene 958) | [10] | [11] | [12] | [13]
inactive: all other assays above

CCOCCO
not listed: CD40, CD40 (gene 958) | CD69, CD69 (gene 969) | [10] | [11] | [12]
inactive: all other assays above
